In PubChem BioAssay (EPA / NIEHS):
Results filed as inconclusive are left out. Activity calls are given as the source filed them. How the source made its calls: active means hit-call score of the fitted dose curve at least 0.9, where 1 is the maximum; inconclusive means response in the unintended direction; inactive means score below 0.9.

target: PGR (gene 5241) (UniProt P06401); experiment: TOX21_PR_BLA_Followup_Agonist_ratio: Tox21 HEK293 Progesterone Receptor (PR) Agonism Beta-lactamase Follow-Up Assay, Ratio (AID 2283933)
Protocol: TOX21_PR_BLA_Followup is a secondary assay for specificity for the TOX21_PR_BLA_Agonist assay. To differentiate true PR agonists from cytotoxic substances, this follow up assay is multiplexed with a cell viability assay. The compounds were also tested for auto fluorescence that may interfere with the biological target readout resulting in potential false positives and/or negatives. To identify the compounds that stimulate PR signaling, a PR-UAS-bla GripTite cell line i.e. PR-UAS-bla HEK293T (Invitrogen, Carlsbad, CA, USA) containing a beta-lactamase reporter gene under the control of an UAS response element was used to screen Tox21 10K compound library. The cytotoxicity of the Tox21 compound library against the PR-bla cell line was tested in parallel by measuring the cell viability using CellTiter-Glo assay in the same wells. TOX21_PR_BLA_Followup_Agonist_ratio is an assay readout measuring reporter gene via receptor activity and designed using inducible reporter (beta lactamase induction) detected with GAL4 b-lactamase reporter gene. The signal is derived from the ratio of cleaved (ch2) to uncleaved (ch1) reporter gene substrate used as the measure of target activity.Data from the assay component TOX21_PR_BLA_Followup_Agonist_ratio was analyzed into 1 assay endpoint. This assay endpoint, TOX21_PR_BLA_Followup_Agonist_ratio, was analyzed in the positive analysis fitting direction relative to DMSO as the negative control and baseline of activity. Using a type of inducible reporter, measures of receptor for gain-of-signal activity can be used to understand the reporter gene at the pathway-level as they relate to the gene NR3C3. Furthermore, this assay endpoint can be referred to as a primary readout, because this assay has produced multiple assay endpoints where this one serves a reporter gene function. To generalize the intended target to other relatable targets, this assay endpoint is annotated to the nuclear receptor intended target family, where the subfamily is steroidal.
Assay Protocol: PR-UAS-bla HEK 293T cells were dispensed at 3,000 cells/5 uL of assay medium containing 2% charcoal stripped FBS per well into black wall/clear-bottom 1536-well plates using a Multidrop Combi (ThermoFisher Scientific, Waltham, MA) dispenser. After the assay plates were incubated at a 37C and 5% CO2 for 6hr, 23 nL of compounds dissolved in DMSO, positive controls or DMSO only was transferred to the assay plate by a Pintool station (Kalypsys, San Diego, CA). The plates were incubated at 37C and 5% CO2 for 16hr. Then 1 uL of LiveBLAzer B/G FRET substrate was added using a BioRAPTR FRD (Flying Reagent Dispenser, Aurora Discovery, San Diego, CA). After the plates were incubated at room temperature for 2 hours, fluorescence intensity was measured by an Envision plate reader (PerkinElmer, Shelton, CT).

Chain of PGR (gene 5241) (P06401 whole entry, looked up): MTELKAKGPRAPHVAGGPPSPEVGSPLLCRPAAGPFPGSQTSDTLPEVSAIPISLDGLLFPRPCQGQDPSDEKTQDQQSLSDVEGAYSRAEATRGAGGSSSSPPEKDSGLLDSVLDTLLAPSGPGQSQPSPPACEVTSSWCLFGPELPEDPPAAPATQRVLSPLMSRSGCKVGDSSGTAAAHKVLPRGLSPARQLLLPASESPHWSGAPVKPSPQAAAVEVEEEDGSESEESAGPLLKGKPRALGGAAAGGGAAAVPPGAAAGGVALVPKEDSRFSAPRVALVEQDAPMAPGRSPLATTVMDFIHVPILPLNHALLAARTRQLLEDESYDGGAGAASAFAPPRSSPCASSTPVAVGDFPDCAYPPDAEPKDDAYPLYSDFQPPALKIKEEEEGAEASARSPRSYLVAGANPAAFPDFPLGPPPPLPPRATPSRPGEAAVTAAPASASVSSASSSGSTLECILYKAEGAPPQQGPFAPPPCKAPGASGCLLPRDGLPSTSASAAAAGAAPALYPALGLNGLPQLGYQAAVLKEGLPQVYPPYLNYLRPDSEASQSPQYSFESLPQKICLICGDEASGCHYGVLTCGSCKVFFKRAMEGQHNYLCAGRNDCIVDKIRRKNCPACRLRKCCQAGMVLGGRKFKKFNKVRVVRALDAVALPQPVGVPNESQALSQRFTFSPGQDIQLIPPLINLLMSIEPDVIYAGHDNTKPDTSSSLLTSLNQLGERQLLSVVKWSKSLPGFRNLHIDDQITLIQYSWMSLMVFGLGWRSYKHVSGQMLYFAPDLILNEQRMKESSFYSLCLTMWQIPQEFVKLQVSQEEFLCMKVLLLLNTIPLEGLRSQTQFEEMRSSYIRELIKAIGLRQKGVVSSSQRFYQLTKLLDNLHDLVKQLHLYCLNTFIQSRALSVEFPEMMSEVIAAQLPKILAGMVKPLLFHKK

Row | Compound | outcome | AC50
1 | Oc1ccc(N=Nc2ccccc2)cc1 | inactive | –
2 | C=C1C(CCl)(CCl)C2(Cl)C(Cl)C(Cl)C1(Cl)C2(Cl)Cl (stereo not drawn) | inactive | –
3 | CC(C)C[C@H](NC(=O)[C@H](Cc1ccccc1)NC(=O)c1cnccn1)B(O)O | inactive | –
4 | O=C(Nc1ccc(Cl)c(Cl)c1)C1CC1 | inactive | –
5 | CCC(=C(CC)c1ccc(O)cc1)c1ccc(O)cc1 | inactive | –
6 | CCn1c2ccccc2c2cc([N+](=O)[O-])ccc21 | inactive | –
7 | CC(C)C[C@H](NC(=O)[C@H](CCc1ccccc1)NC(=O)CN1CCOCC1)C(=O)N[C@@H](Cc1ccccc1)C(=O)N[C@@H](CC(C)C)C(=O)[C@@]1(C)CO1 | inactive | –
8 | CC(=O)OCC(=O)[C@@]1(O)CC[C@H]2[C@@H]3CCC4=CC(=O)C=C[C@]4(C)[C@H]3[C@@H](O)C[C@@]21C | inactive | –
9 | CC(=O)OCC(=O)[C@@]1(O)CC[C@H]2[C@@H]3CCC4=CC(=O)C=C[C@]4(C)[C@@]3(F)[C@@H](O)C[C@@]21C | – | 16.9 µM (active)
10 | COC(=O)C1=C(C)NC(C)=C(C(=O)OCCN2CCN(C(c3ccccc3)c3ccccc3)CC2)C1c1cccc([N+](=O)[O-])c1 (stereo not drawn) | inactive | –
11 | Cc1cc(C)c(C=C2C(=O)Nc3ccccc32)[nH]1 | inactive | –
12 | NC(=O)n1c(O)c(C(=O)c2cccs2)c2cc(Cl)ccc21 | inactive | –
13 | COC(=O)C1=C(C)NC(COC(N)=O)=C(C(=O)OC(C)C)C1c1cccc(Cl)c1Cl (stereo not drawn) | – | 23 µM (active)
